Screens from PubChem.
Most compounds without a hit are left out; they make up all but 7.5% or so of the library.
FBPA Giardia inh – Giardia lamblia aldolase inhibition; A8B2U2; purified Giardia FBPA; Potency, µM (doses to about 59.6 µM), most hits filed as inhibitors; 290,000 tested, 0.71% active; further: nearly all actives have a fitted effect of over 55% in size
Target sequence (A8B2U2 whole entry, looked up): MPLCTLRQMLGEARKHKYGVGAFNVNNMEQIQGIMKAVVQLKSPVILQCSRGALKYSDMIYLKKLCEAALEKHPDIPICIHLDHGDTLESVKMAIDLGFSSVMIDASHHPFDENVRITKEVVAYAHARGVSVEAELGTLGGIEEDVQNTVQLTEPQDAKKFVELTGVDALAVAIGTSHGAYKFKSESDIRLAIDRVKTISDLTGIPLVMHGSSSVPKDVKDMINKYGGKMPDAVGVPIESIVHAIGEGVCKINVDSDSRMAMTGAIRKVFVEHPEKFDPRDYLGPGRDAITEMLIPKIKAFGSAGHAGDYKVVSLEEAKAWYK
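Giardia FBPA (40 nM reagent) was preincubated 10 min at RT with compound (up to 57.5 uM final), then substrate plus GAPDH/TPI/NAD/arsenate coupling system with diaphorase/resazurin was added; resorufin fluorescence (525/598 nm) was read after 20 min.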
FMDV inh – antivirals against foot and mouth disease virus; 410,000 tested, 1.2% active; FMDV antiviral cell-based qHTS; Potency, µM (doses to about 57.9 µM), actives largely listed as inhibitors; calls by dose curve; tested in HEK293T cells; further: read-out not given here; nearly all actives have a fitted effect of over 45% in size
Vaccinia Venus – inhibitors of vaccinia virus (Venus reporter); Vaccinia virus Venus reporter expression, fluorescence; Potency, µM (titrated, usually from 36.5 µM), usual class: inhibitors; 330,000 tested, 0.46% active; AID 720580; calls by dose curve; tested in A549 cells; further: nearly all actives have a fitted effect of over 30% in size
HCMV antiviral – human cytomegalovirus inhibition; HFF cells, HCMV-luciferase reporter, 72 h; active compounds read low; activity change, negative = inhibition, % at 57.5 µM; 410,000 tested, 4.5% active; AID 1259415; in the data active means activity change below about -60%; inconclusive means no clear call, values can overlap the other calls; inactive means above about -39%
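Steps: HFFs plated, 16 h 37C; compounds added; HCMV-luciferase added to MOI 1 PFU/cell; 72 h 37C; OneGlo reagent, 5 min room temperature; luminescence read, normalized to controls.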
HCV inh – inhibitors of hepatitis C virus infection; Huh7.5.1 HCVcc-Cre infection, luciferase reporter, 44 h; Potency, µM (doses to about 41.8 µM), most hits filed as inhibitors; 340,000 tested, 3.4% active
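Compounds are dispensed onto cells plated 4 h earlier at 1,000 per well, with HCVcc-Cre virus (about 0.5 moi) added next. Following 44 h of culture, luminescent signal is measured for 15 sec after 15 min with substrate at room temperature.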
Vaccinia mCherry – vaccinia inhibition (mCherry reporter); Vaccinia virus mCherry reporter infection, fluorescence; Potency, µM (titrated, usually from 36.5 µM), usual class: inhibitors; 310,000 tested, 0.63% active; calls by dose curve; tested in A549 cells; further: nearly all actives have a fitted effect of over 35% in size
A number is an active result; – = inactive; ? = inconclusive; · = no result given; + = active, no number; ! = not active in a repeat; [ ] = another dose, or the depositor's remark. Unless noted, the call rests on the fitted dose curve; in most records, active means well fitted curve in the direction sought with a large enough effect; inconclusive means small, poorly fitted or top-dose-only effect, or another doubt; inactive means no such curve, though single readings can be large; an effect the other way counts as inactive or inconclusive.

SMILES	FBPA Giardia inh	FMDV inh	Vaccinia Venus	HCMV antiviral	HCV inh	Vaccinia mCherry
CCOc1ccc2oc(=O)cc(CN3CCN(c4ccc(Cl)cc4)CC3)c2c1	·	–	–	–	·	–
Cc1ccccc1[C@@]1(C)ON(c2ccccc2C(F)(F)F)C1=O	·	?	?	–	?	?
O=C(N/N=C/c1cn(-c2cccs2)nc1-c1ccccc1)c1ccccc1O	–	20µM	?	–	?	12.6µM
COc1ccc(CN(Cc2ccccc2)C(=O)c2cccc(C#N)c2)cc1COc1ccc(NC(C)=O)cc1	·	·	–	·	·	–
Cc1nc(NCC2CCCO2)c2oc3ccccc3c2n1 (stereo not given)	–	–	·	–	–	·
O=C(O)CCCN1C(=O)/C(=C/c2ccncc2)SC1=S	–	–	–	-61	?	–
CCOc1ccc(NC(=O)c2cc(S(=O)(=O)NC3CCCC3)ccc2F)cc1	·	–	–	-61	·	–
CCN(CC(=O)NCc1cccs1)C(=O)/C=C/c1ccc(OC)c(OC)c1	·	–	–	–	–	–
Cc1ccc(-c2ccc(/C=N/NC(N)=S)o2)cc1	–	–	?	–	11µM	?
CC(=O)Nc1ccc(-c2c(C)cc3oc(=O)cc(-c4ccccc4)c3c2C)cc1	–	–	?	–	?	–
CC(C)C(NS(C)(=O)=O)c1nnc2n1CCN(Cc1ccc(Cl)cc1)CC2 (stereo not given)	·	–	–	·	·	–
CC1=C(C(=O)OCCNC(=O)c2ccccc2O)C(c2ccccc2[N+](=O)[O-])C(C(=O)OCC2CCCO2)=C(C)N1 (stereo not given)	–	28µM	?	?	?	–
COc1cc(NC(=O)c2cnc(NCc3ccccc3)nc2C)cc(OC)c1OC	–	–	–	–	3.5µM	?
O=C(Nc1ccccc1)N1CCN(c2nc(-c3ccccc3)ns2)CC1	–	?	–	?	1.8µM	–
Cn1c(/C=C/N(Cc2ccccc2)c2ccccc2)c([N+](=O)[O-])c(=O)n(C)c1=O	–	–	·	–	?	·
Cc1ccc(-n2nnc(-c3nsc(NC(=O)c4ccccc4C)n3)c2C)cc1Cl	·	–	–	-99	·	–
NC(=O)COc1ccc(/C=C2\C(=O)ON=C2c2ccccc2)cc1	·	25µM	–	–	–	–
COc1cc(CN2CCN(c3cccc(Cl)c3)CC2)cc(OC)c1OC	–	–	·	–	–	·
COC(=O)c1cc(=O)n(Cc2ccc3c(c2)OCO3)c(=Nc2ccccc2)s1	?	35µM	–	–	–	–
O=C(CSc1ccc(Cl)cc1)Nc1cccc(-c2nc3ncccc3o2)c1	–	14.1µM	–	–	–	–
CC[C@]12c3[nH]c4ccc(OC)cc4c3CCN1C(=O)C(CC(=O)NC/C=C(\C)CCC=C(C)C)C[C@@H]2C(=O)N1CCN(C(=O)C2CC2)CC1 (stereo not given in full)	·	–	–	–	?	–
C/C(=N/NC(=O)c1cc2ccccc2cc1O)c1ccco1	·	–	·	-73	–	·
N#Cc1c(-c2ccc(Cl)cc2)c(-c2ccc(Cl)cc2)nn(CCOC(=O)CCC(=O)O)c1=O	·	–	–	?	–	–
CCCSC1=C(C#N)C(c2ccccc2C)CC(=O)N1 (stereo not given)	–	?	–	-99.3	–	·
COc1ccc(C(C(=O)c2ccccc2)c2ccccc2)cc1 (stereo not given)	·	–	–	-82	·	?
SMILES	FBPA Giardia inh	FMDV inh	Vaccinia Venus	HCMV antiviral	HCV inh	Vaccinia mCherry
COc1ccc2c3c(n(C)c2c1)[C@H](CO)N(Cc1nccs1)CC31CCN(C(=O)CN(C)C)CC1	·	·	·	–	·	·
CCCCNS(=O)(=O)c1ccc2nc(SCC(=O)c3ccccc3OC)[nH]c2c1	–	–	–	-79	?	–
NC(CCc1ccccc1)c1csc(Nc2cnccn2)n1 (stereo not given)	·	–	?	–	·	10µM
COc1ccc(C(=O)C2CCCN(Cc3cc(Cl)ccc3O)C2)c(OC)c1 (stereo not given)	–	?	–	–	11µM	–
COC(=O)CCS(=O)(=O)c1nc(-c2ccccc2)cc(C(F)(F)F)n1	–	16µM	·	·	?	·
COCCCNc1ncnc2ccc(C)cc12	–	–	?	-62.6	?	?
CCOc1ccc(-c2nc(CSCC(=O)N3CCN(c4cccc(OC)c4)CC3)c(C)o2)cc1	–	20µM	?	-77	13µM	?
COc1ccc(Cn2ccc3nc(C)c(C(=O)Nc4ccc(OC)cc4OC)cc3c2=O)cc1	·	–	–	–	·	?
COc1cc(-c2cc(=O)c3ccccc3o2)ccc1O	–	–	–	–	–	–
COc1ccc(-c2noc3c2-c2nc(-c4ccc(C)cc4)sc2CC3)cc1	·	–	–	?	–	–
COc1ccc(NC(=O)c2ccc([N+](=O)[O-])o2)cc1	–	–	?	-101.4	?	?
COc1ccc2c(c1OC)C(=O)OC2C/C(=N\NC(N)=O)c1ccccc1 (stereo not given)	–	–	–	-70	–	–
Cc1cccc(-c2cccc(NC(=O)C3CCCN(C(=O)c4csc(C)n4)C3)c2)c1 (stereo not given)	–	–	·	?	7.94µM	·
C=C(C)c1cccc(C(C)(C)NC(=O)Nc2nnc(C(C)C)s2)c1	–	?	·	-101.4	?	·
CC1(C)CCc2cc(-c3ccn(S(=O)(=O)c4ccccc4Cl)n3)ccc2O1	–	–	–	?	?	–
CN(CCO)c1ccc(-c2n[nH]c(=O)c3ccccc23)cc1[N+](=O)[O-]	–	–	–	–	–	–
O=[N+]([O-])c1cc(-c2cccnc2)n[nH]1	·	–	–	–	?	–
COC(=O)[C@@H]1CCCN1Cc1ccc2c(c1)CN(Cc1coc3ccc(C)cc3c1=O)CCO2	·	–	–	·	·	–
O=C(NC1CCCC1)c1n[nH]c2ccccc12	–	–	·	–	–	·
Cc1ccc2nsnc2c1S(=O)(=O)N1CCN(C)CC1	–	–	–	–	–	–
Cc1ccc2c(c1)C(=C(C#N)C#N)C(=O)N2CCN1CCCCC1	?	–	–	–	–	–
COc1cc2oc(=O)c(CC(=O)N3CCCCC3)c(C)c2cc1Cl	·	–	–	–	·	–
CCC(CC)C(=O)Nc1ccc(Sc2ccc([N+](=O)[O-])cc2)cc1	–	?	·	-96	?	·
